Screening results as filed in PubChem BioAssay.
SW480 rerep: A quantitative high throughput screen for small molecules that induce DNA re-replication in SW480 colon adenocarcinoma cells; SW480 DNA re-replication, Hoechst DNA content imaging, 48 h; Potency, µM (series often up to 46.1 µM), usual class: activators; 340,000 tested, 1.8% active; AID 624297, 2012; note: nearly all actives have a fitted effect of over 55% in size
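Per well, 250 cells were exposed to pinned compound for 48 hr. Nuclear DNA was visualised with Hoechst (40 min, 37 C) and total object intensity recorded by fluorescence scanning.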
MCF10A rerep: A quantitative high throughput screen for small molecules that induce DNA re-replication in MCF 10a normal breast cells; MCF 10A DNA re-replication, Hoechst nuclear intensity, 48 h; Potency, µM (titrated, usually from 46.1 µM), usual class: activators; 350,000 tested, 2.9% active; AID 624296, 2012; note: nearly all actives have a fitted effect of over 50% in size
IL1B secr inh: qHTS for Inhibitors of Inflammasome Signaling: IL-1-beta AlphaLISA Primary Screen. THP-1 LPS/ATP IL-1B secretion, AlphaLISA, 16 h; stronger effect = lower value. activity change, % at 57.5 µM. 360,000 tested, 4.7% active. AID 743279, 2014; in the data active = activity change below about -50%; inconclusive = mostly about -30% to -49%
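THP-1 cells pretreated 1 hr with compounds (up to 57.5 uM final), then stimulated with LPS (250 ng/mL final) plus ATP (1.25 mM final); secreted IL-1B measured by AlphaLISA after 16 hr, decreased signal indicating inhibition.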
RORg inh: qHTS for inhibitors of ROR gamma transcriptional activity | AID 2551, 2010 | Potency, µM (top dose mostly 53.6 µM), most hits filed as inhibitors | Drosophila S2 Gal4-RORgamma UAS-luciferase reporter, 20 h | 310,000 tested, 5.4% active | Nuclear receptor ROR-gamma (Mus musculus), P51450; note: nearly all actives have a fitted effect of over 60% in size
Target sequence (P51450 whole entry, looked up, the tested form may be a part): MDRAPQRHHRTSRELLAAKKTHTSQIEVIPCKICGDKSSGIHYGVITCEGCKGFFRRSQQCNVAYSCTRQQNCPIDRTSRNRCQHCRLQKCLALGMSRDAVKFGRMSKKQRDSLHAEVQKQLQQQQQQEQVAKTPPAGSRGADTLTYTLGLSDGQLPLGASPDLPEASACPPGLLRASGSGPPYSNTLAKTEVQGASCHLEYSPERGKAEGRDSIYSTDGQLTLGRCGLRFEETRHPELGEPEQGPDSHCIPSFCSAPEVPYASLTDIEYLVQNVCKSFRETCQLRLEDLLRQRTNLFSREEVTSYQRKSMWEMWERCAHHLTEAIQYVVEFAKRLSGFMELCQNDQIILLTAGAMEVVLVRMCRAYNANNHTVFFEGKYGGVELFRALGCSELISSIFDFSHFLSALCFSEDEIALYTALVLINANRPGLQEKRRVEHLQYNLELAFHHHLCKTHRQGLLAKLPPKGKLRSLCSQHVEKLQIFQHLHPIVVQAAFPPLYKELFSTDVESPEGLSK
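Luciferase reporter read in Schneider cells carrying Gal4-RORγ (mouse) and UAS-Photinus luciferase; cells given compound 1 h before 700 uM copper sulfate induction, then incubated 20 h at ambient temperature.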
VP16 counter: VP16 counterscreen qHTS for inhibitors of ROR gamma transcriptional activity; Drosophila S2 Gal4-VP16 UAS-luciferase, luminescence, 20 h; Potency, µM (doses to about 53.6 µM), usual class: inhibitors; 310,000 tested, 3.5% active;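 note: Gal4-VP16 expression switched on by copper sulfate through the metallothionein promoter; nearly all actives have a fitted effect of over 50% in size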
Hits are given with their value; . = inactive; ? = inconclusive; / = no result shown; ! = not confirmed by another sample; [ ] = another dose, or the depositor's remark. Most compounds without a hit are left out; they make up all but 11% or so of the library. Unless noted, calls come from the whole dose curve; as a rule, active = well fitted curve in the direction sought with a large enough effect; inconclusive = small, poorly fitted or top-dose-only effect, or another doubt; inactive = no such curve, though single readings can be large; an effect the other way counts as inactive or inconclusive.

SMILES | SW480 rerep | MCF10A rerep | IL1B secr inh | RORg inh | VP16 counter
O=C(CCN1C(=O)S/C(=C\c2cccs2)C1=O)NC1=NCCS1 | . | . | . | ? | 18µM
CCOC(=O)C(=N/O)/C(C)=N/NC(=O)C(=O)Nc1ccc(Cl)cc1 | . | . | . | . | 20µM
COc1ccc(C2CC(=O)c3c(O)cc(O[C@H]4OC(COC5OC(C)C(O)C(O)[C@@H]5O)C(O)C(O)C4O)cc3O2)cc1O (some centres undefined) | / | / | / | . | .
COc1cc2c(cc1OC)C(c1ccccc1C(F)(F)F)CC(=O)N2 (centres undefined) | . | . | -52.8 | ? | .
CC(C)NC(=O)c1cccc2c(-c3ccc(F)c(F)c3)coc12 | / | / | . | / | /
Cc1ccc2oc(-c3cccc(NC(=O)C4CCCO4)c3)nc2c1 (centres undefined) | . | . | . | ? | ?
O=S(=O)(Cc1ccc(Cl)cc1)N1CCN(Cc2ccc3c(c2)OCO3)CC1 | . | . | . | . | .
CCCc1cc(C(=O)NNC(=S)NCc2ccccc2)cs1 | . | . | . | 4.47µM | ?
S=C(Nc1ccc(Cl)cc1Cl)NC1CCCCC1 | . | . | . | ? | 0.891µM
COc1ccc(-c2nnc(NC(=O)c3ccc(F)cc3)o2)cc1 | . | . | . | 0.112µM | ?
COc1cccc(-c2nc(CS(=O)(=O)CC(=O)Nc3cc(OC)ccc3OC)c(C)o2)c1 | . | . | . | . | .
CCOC(=O)CSc1nc2ccc(NC(=O)CSc3nnnn3Cc3ccccc3)cc2s1 | . | . | . | . | .
CCCn1c(SCC(=O)Nc2ccccc2OC)nnc1-c1ccco1 | 9.2µM | 6.5µM | . | . | .
CC1(C(=O)NCc2cccc3ccccc23)CCN1C(=O)Cc1ccc(-c2ccccc2)cc1 (centres undefined) | / | / | -103.9 | / | /
O=C1/C(=C\c2ccco2)SC(=S)N1c1ccc(O)cc1 | 21µM | . | . | . | .
CC(C)c1ccc(C(C)NCCS(=O)(=O)c2ccc(Cl)cc2)cc1 (centres undefined) | . | ? | -77.2 | ? | ?
CCCc1cc(NCC2CCCO2)n2c(nc3ccccc32)c1C#N (centres undefined) | ? | 16µM | . | . | .
Cc1ccc([C@H]2C[C@@H](n3cc(-c4ccc(F)cc4)nn3)[C@H](O)CN2C(=O)C2CCCCC2)cc1 | / | / | . | / | /
Cc1ccc(NC(=S)NCCC2=CCCCC2)cc1 | . | . | . | 5.62µM | 6.31µM
O=C(COC(=O)c1ccc2ccccc2c1)NCc1ccccc1 | / | / | . | / | /
COC(=O)N/N=C/c1ccccc1 | . | . | . | . | .
S=C(N/N=C/c1ccccc1)N1CCOCC1 | ? | . | . | 0.398µM | 2.51µM
COC[C@H]1OC=C[C@@H](OC)[C@@H]1OC | / | / | / | . | .
Cc1cc2c(=O)n(C)c(SCC(=O)Nc3cccc(F)c3)nc2s1 | . | . | . | . | .
COc1cc(C2c3cc4c(cc3OC(NCc3ccccc3)C2C)OCO4)cc(OC)c1OC (centres undefined) | 4.61µM | 1.64µM | . | / | /
SMILES | SW480 rerep | MCF10A rerep | IL1B secr inh | RORg inh | VP16 counter
COc1cccc(Oc2ccc(C(F)(F)F)cc2NC(=O)CN2C(=O)NC3(CCCC3)C2=O)c1 | . | 18µM | . | / | /
NC(=O)c1ccc2nc(NC(=O)c3ccc(N)cc3)sc2c1 | . | . | . | . | .
NC(=O)CC(NC(=O)c1ccc(Br)cc1)c1ccc(N2CCN(c3ccccc3)CC2)c([N+](=O)[O-])c1 (centres undefined) | . | . | . | ? | .
COc1ccc(NC(=O)c2c(F)cccc2Cl)cc1S(=O)(=O)N1CCOCC1 | . | . | . | / | /
O=c1c2c(nc3c(-c4ccc(Cl)cc4)c[nH]n13)CCC2 | ? | . | . | 5µM | ?
COc1ccccc1CCn1c(=O)c(-c2ccccc2)nc2cncnc21 | / | / | / | . | .
CC1(C(=O)NCc2ccccc2Br)CCN1Cc1csc2ccccc12 (centres undefined) | / | / | . | / | /
COc1ccc(NC(=O)COC(=O)c2cc3c(s2)CCC3)cc1 | . | . | . | / | /
CN(CC(=O)Nc1ccc(Cl)c(Cl)c1)CC(=O)N1CCCCCC1 | / | / | . | / | /
CCCC1=C(C(=O)OCC)C(/C=C/c2ccccc2)n2ncnc2N1 (centres undefined) | ? | ? | . | 20µM | .
CCCc1ccc(OCc2ccc(C(=O)N3CCN(c4ccccn4)CC3)o2)c(OC)c1 | . | 9.2µM | . | .[0.365 µM] | /
O=C(CN1CCCC1)Nc1cc(C(F)(F)F)ccc1Cl | . | . | . | . | .
CCC1C(=O)CC(c2ccc([N+](=O)[O-])cc2)NC1c1ccc([N+](=O)[O-])cc1 (centres undefined) | . | . | -100 | ? | .
COC(=O)c1ccc2c(=O)n(CCCCCC(=O)O)c(=S)[nH]c2c1 | . | . | . | 7.1µM | 14µM
O=C(Cc1ccccc1)NC(=S)Nc1ccc2oc(-c3ccccc3)nc2c1 | / | / | / | 7.1µM | 7.1µM
CCCc1nnc(NC(=O)CCS(=O)(=O)Cc2ccccc2)s1 | . | . | . | . | .
c1ccc(Nc2nc(Nc3ccccc3)nc(N3CCNCC3)n2)cc1 | ? | . | -71 | . | .
CCOc1ccc(NC(=O)c2ccccn2)cc1 | . | . | . | 7.1µM | 4.5µM
CSc1cccc(N2CC(C(=O)N(CC(C)C)c3c(N)n(Cc4ccccc4)c(=O)[nH]c3=O)CC2=O)c1 (centres undefined) | . | . | . | / | /
Cc1cc(N2CCC(C)CC2)c(F)cc1[N+](=O)[O-] | . | . | . | . | .[0.365 µM]
CCOc1ccc(-c2cc(C(=O)N3CCN(c4ccccn4)CC3)c3ccccc3n2)cc1 | ? | ? | . | . | .
O=C(O)c1ccc(Cl)cc1Nc1nc2cc(Cl)ccc2o1 | . | 20.6µM | . | . | .
CC(C)[C@H](NC(=O)c1ccco1)C(=O)Nc1ccc(N2CCCCCC2)cc1 | / | / | . | / | /
O=C(Nc1cccnc1)c1ccc(-c2ccccc2)cc1 | ? | . | . | . | .
CCc1cc(C(=O)Nc2nc(-c3ccccn3)cs2)sc1C | . | . | . | / | /
SMILES | SW480 rerep | MCF10A rerep | IL1B secr inh | RORg inh | VP16 counter
COc1ccc(-c2nc3ccccc3c(C(=O)Nc3ccc(S(=O)(=O)Nc4cc(C)on4)cc3)c2C)cc1 | ? | 18.4µM | . | ? | .
COC(=O)Oc1ccccc1C(=O)O | / | / | / | . | .
Cc1ccc(-c2cc(-c3ccccc3C)[nH]n2)c(O)c1 | ? | ? | . | 0.79µM | 1.4µM
COc1ccc(-c2nnc(-c3ccc(N)cc3)o2)cc1 | . | . | . | . | .
COc1cc(-c2coc3c(C(=O)NCc4cccc(Cl)c4)cccc23)ccc1O | / | / | -55 | / | /
O=C(NC(=S)Nc1ccccc1Br)C1CCC1 | . | . | . | 3.2µM | 5µM
CCN(C(=O)COC(=O)c1ccc(Cl)c(S(=O)(=O)N2CCCCC2)c1)C1CCS(=O)(=O)C1 (centres undefined) | . | . | . | / | /
O=C(N/N=C\c1cn(-c2ccccc2)nc1-c1ccccc1)c1ccc2c(c1)OCO2 | . | . | . | 1.78µM | ?
O=C(Nc1ncc(Cc2cccc([N+](=O)[O-])c2)s1)c1ccco1 | . | ? | . | ? | ?
CC(C)(C)c1ccc(C(=O)CC(=O)c2cc(Cl)ccc2O)cc1 | ? | ? | . | 11µM | ?
COc1cc(NC(=S)N2CCN(C/C=C/c3ccccc3)CC2)cc(OC)c1 | . | . | . | 11.2µM | ?
